# Numbering of substitutions follows the chain as printed.
# Columns and labels:
# Test in all cases: PBM; 200 nM protein, PBS
# Conditions in all cases: dsDNA, one strand shown
# [1] = molecular target: HOXB9 (Homo sapiens, UniProt P17482 171-250, T197M)
# [2] = molecular target: HOXC9 (Homo sapiens, UniProt P31274 178-260, K195R)
# [3] = molecular target: HOXA7 (Homo sapiens, UniProt P31268 116-202)
# [4] = molecular target: HOXC10 (Homo sapiens, UniProt Q9NYD6 254-340)
# [5] = molecular target: ALX4 (Homo sapiens, UniProt Q9H161 200-286)
# Sequence of ALX4 (Homo sapiens, UniProt Q9H161 200-286) (Q9H161 200-286): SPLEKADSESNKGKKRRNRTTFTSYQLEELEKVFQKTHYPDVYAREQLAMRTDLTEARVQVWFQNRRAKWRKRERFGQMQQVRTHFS
# [6] = molecular target: T1, PAX4 (Homo sapiens, UniProt O43316 9-242, R200K)
# T1 sequence: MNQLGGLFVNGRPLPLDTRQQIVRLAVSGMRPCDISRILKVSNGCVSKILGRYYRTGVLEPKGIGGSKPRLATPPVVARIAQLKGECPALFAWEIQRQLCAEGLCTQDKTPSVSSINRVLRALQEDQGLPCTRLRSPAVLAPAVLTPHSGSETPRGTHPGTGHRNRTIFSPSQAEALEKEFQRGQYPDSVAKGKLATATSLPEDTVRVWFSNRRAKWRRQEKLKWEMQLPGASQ
# [7] = molecular target: PRRX1 (Homo sapiens, UniProt P54821 80-166, F113S)
# Sequence of PRRX1 (Homo sapiens, UniProt P54821 80-166, F113S) (P54821 80-166 F113S): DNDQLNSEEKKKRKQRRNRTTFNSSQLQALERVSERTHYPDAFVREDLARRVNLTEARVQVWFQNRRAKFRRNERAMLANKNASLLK
# [8] = molecular target: T2, PAX4 (Homo sapiens, UniProt O43316 9-242)
# T2 sequence: T1 sequence with K192R
# [9] = molecular target: HOXB6 (Homo sapiens, UniProt P17509 132-218, K202E)
# Sequence of HOXB6 (Homo sapiens, UniProt P17509 132-218, K202E) (P17509 132-218 K202E): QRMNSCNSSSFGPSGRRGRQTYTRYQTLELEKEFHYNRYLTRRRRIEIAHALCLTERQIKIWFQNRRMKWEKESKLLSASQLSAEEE
# [10] = molecular target: ALX4 (Homo sapiens, UniProt Q9H161 200-286, Q225E)
# Sequence of ALX4 (Homo sapiens, UniProt Q9H161 200-286, Q225E) (Q9H161 200-286 Q225E): as the sequence (Q9H161 200-286) above, with Q26E counted along it
# [11] = molecular target: HOXA4 (Homo sapiens, UniProt Q00056 201-287, R217L)
# Sequence of HOXA4 (Homo sapiens, UniProt Q00056 201-287, R217L) (Q00056 201-287 R217L): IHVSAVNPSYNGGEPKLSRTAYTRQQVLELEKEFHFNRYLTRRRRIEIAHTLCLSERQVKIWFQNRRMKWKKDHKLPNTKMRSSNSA
# [12] = molecular target: HOXB4 (Homo sapiens, UniProt P17483 148-234, V174I)
# Sequence of HOXB4 (P17483 148-234 V174I): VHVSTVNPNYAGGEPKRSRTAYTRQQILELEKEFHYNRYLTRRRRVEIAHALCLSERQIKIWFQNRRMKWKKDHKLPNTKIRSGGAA
# [13] = molecular target: ALX1 (Homo sapiens, UniProt Q15699 118-204, L144V)
# Sequence of ALX1 (Homo sapiens, UniProt Q15699 118-204, L144V) (Q15699 118-204 L144V): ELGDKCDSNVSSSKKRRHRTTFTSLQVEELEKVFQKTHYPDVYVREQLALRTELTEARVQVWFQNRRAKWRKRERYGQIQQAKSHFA
# [14] = molecular target: ALX3 (Homo sapiens, UniProt O95076 139-225, N203Q)
# Sequence of ALX3 (Homo sapiens, UniProt O95076 139-225, N203Q) (O95076 139-225 N203Q): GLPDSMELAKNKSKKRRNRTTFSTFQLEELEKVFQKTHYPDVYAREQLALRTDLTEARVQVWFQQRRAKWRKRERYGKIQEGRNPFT
# [15] = molecular target: HOXD13 (Homo sapiens, UniProt P35453 263-343, T313R)
# Sequence of HOXD13 (P35453 263-343 T313R): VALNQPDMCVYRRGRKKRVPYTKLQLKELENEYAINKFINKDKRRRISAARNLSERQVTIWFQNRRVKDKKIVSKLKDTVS
# [16] = molecular target: T3, PAX4 (Homo sapiens, UniProt O43316 9-242, R200Q)
# T3 sequence: T1 sequence with K192Q
# [17] = molecular target: SHOX (Homo sapiens, UniProt O15266 103-189, R173C)
# Sequence of SHOX (O15266 103-189 R173C): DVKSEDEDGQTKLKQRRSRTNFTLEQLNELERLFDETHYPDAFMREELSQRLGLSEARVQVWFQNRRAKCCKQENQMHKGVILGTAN
# [18] = molecular target: HOXC9 (Homo sapiens, UniProt P31274 178-260, R193K)
# Sequence of HOXC9 (Homo sapiens, UniProt P31274 178-260, R193K) (P31274 178-260 R193K): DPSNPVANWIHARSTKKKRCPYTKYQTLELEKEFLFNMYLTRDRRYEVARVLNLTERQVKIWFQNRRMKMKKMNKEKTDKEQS
# [19] = molecular target: ALX1 (Homo sapiens, UniProt Q15699 118-204, L144R)
# Sequence of ALX1 (Homo sapiens, UniProt Q15699 118-204, L144R) (Q15699 118-204 L144R): as the sequence (Q15699 118-204 L144V) above, with V27R counted along it
# [20] = molecular target: T4, PAX4 (Homo sapiens, UniProt O43316 9-242, F177V)
# T4 sequence: T1 sequence with F169V, K192R
# [21] = molecular target: HOXC10 (Homo sapiens, UniProt Q9NYD6 254-340, K271E)
# Sequence of HOXC10 (Homo sapiens, UniProt Q9NYD6 254-340, K271E) (Q9NYD6 254-340 K271E): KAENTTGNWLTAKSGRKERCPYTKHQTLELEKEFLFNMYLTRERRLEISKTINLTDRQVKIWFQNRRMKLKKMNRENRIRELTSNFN
# [22] = molecular target: ALX3 (Homo sapiens, UniProt O95076 139-225)
# Sequence of ALX3 (Homo sapiens, UniProt O95076 139-225) (O95076 139-225): as the sequence (O95076 139-225 N203Q) above, with Q65N counted along it
# [23] = molecular target: T5, PAX4 (Homo sapiens, UniProt O43316 9-242, F177Y)
# T5 sequence: T1 sequence with F169Y, K192R
# [24] = molecular target: HESX1 (Homo sapiens, UniProt Q9UBX0 95-180, R109Q)
# Sequence of HESX1 (Homo sapiens, UniProt Q9UBX0 95-180, R109Q) (Q9UBX0 95-180 R109Q): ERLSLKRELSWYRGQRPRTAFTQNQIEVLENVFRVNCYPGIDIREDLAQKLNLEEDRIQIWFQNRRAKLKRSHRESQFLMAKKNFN
# [25] = molecular target: ALX3 (Homo sapiens, UniProt O95076 139-225, L168Q)
# Sequence of ALX3 (Homo sapiens, UniProt O95076 139-225, L168Q) (O95076 139-225 L168Q): as the sequence (O95076 139-225 N203Q) above, with L30Q, Q65N counted along it
# [26] = molecular target: HESX1 (Homo sapiens, UniProt Q9UBX0 95-180, P111T)
# Sequence of HESX1 (Homo sapiens, UniProt Q9UBX0 95-180, P111T) (Q9UBX0 95-180 P111T): as the sequence (Q9UBX0 95-180 R109Q) above, with Q15R, P17T counted along it
# [27] = molecular target: HOXB9 (Homo sapiens, UniProt P17482 171-250, R186Q)
# Sequence of HOXB9 (Homo sapiens, UniProt P17482 171-250, R186Q) (P17482 171-250 R186Q): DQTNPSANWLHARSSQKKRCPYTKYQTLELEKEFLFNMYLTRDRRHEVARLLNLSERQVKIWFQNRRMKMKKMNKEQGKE
# [28] = molecular target: HOXC9 (Homo sapiens, UniProt P31274 178-260, R222W)
# Sequence of HOXC9 (Homo sapiens, UniProt P31274 178-260, R222W) (P31274 178-260 R222W): as the sequence (P31274 178-260 R193K) above, with K16R, R45W counted along it
# [29] = molecular target: ALX3 (Homo sapiens, UniProt O95076 139-225, L168V)
# Sequence of ALX3 (Homo sapiens, UniProt O95076 139-225, L168V) (O95076 139-225 L168V): as the sequence (O95076 139-225 N203Q) above, with L30V, Q65N counted along it
# [30] = molecular target: HESX1 (Homo sapiens, UniProt Q9UBX0 95-180, F115L)
# Sequence of HESX1 (Homo sapiens, UniProt Q9UBX0 95-180, F115L) (Q9UBX0 95-180 F115L): as the sequence (Q9UBX0 95-180 R109Q) above, with Q15R, F21L counted along it
# [31] = molecular target: VAX1 (Homo sapiens, UniProt Q5SQQ9 86-172, T142I)
# Sequence of VAX1 (Q5SQQ9 86-172 T142I): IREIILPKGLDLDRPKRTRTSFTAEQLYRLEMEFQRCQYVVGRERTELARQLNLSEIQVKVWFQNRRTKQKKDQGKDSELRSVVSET
# [32] = molecular target: T6, PAX4 (Homo sapiens, UniProt O43316 9-242, R227W)
# T6 sequence: T1 sequence with K192R, R219W
# [33] = molecular target: HOXA7 (Homo sapiens, UniProt P31268 116-202, W177C)
# Sequence of HOXA7 (Homo sapiens, UniProt P31268 116-202, W177C) (P31268 116-202 W177C): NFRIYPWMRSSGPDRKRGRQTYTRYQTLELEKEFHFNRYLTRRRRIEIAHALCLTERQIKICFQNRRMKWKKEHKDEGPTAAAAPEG
# [34] = molecular target: HOXA4 (Homo sapiens, UniProt Q00056 201-287, W262F)
# Sequence of HOXA4 (Homo sapiens, UniProt Q00056 201-287, W262F) (Q00056 201-287 W262F): as the sequence (Q00056 201-287 R217L) above, with L17R, W62F counted along it
# [35] = molecular target: ALX3 (Homo sapiens, UniProt O95076 139-225, N203S)
# Sequence of ALX3 (Homo sapiens, UniProt O95076 139-225, N203S) (O95076 139-225 N203S): as the sequence (O95076 139-225 N203Q) above, with Q65S counted along it
# [36] = molecular target: PRRX1 (Homo sapiens, UniProt P54821 80-166)
# Sequence of PRRX1 (Homo sapiens, UniProt P54821 80-166) (P54821 80-166): as the sequence (P54821 80-166 F113S) above, with S34F counted along it
# [37] = molecular target: HOXB6 (Homo sapiens, UniProt P17509 132-218)
# Sequence of HOXB6 (Homo sapiens, UniProt P17509 132-218) (P17509 132-218): as the sequence (P17509 132-218 K202E) above, with E71K counted along it
# Sequence of HOXC9 (Homo sapiens, UniProt P31274 178-260, K195R) (P31274 178-260 K195R): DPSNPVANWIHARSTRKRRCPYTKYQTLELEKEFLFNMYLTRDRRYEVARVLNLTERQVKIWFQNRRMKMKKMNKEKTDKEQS
# Sequence of HOXC10 (Homo sapiens, UniProt Q9NYD6 254-340) (Q9NYD6 254-340): as the sequence (Q9NYD6 254-340 K271E) above, with E18K counted along it
# Sequence of HOXB9 (Homo sapiens, UniProt P17482 171-250, T197M) (P17482 171-250 T197M): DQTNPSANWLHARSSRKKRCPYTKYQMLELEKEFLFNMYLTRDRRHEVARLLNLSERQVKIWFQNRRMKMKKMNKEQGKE
# Sequence of HOXA7 (Homo sapiens, UniProt P31268 116-202) (P31268 116-202): as the sequence (P31268 116-202 W177C) above, with C62W counted along it
sequence,measurement,setting,value
ATTAATAA,binding signal,[1],"10.1 upbm affinity estimate (log intensity, higher = more binding, comparable within an allelic series)"
same,binding signal,[2],"12.6 upbm affinity estimate (log intensity, higher = more binding, comparable within an allelic series)"
same,binding signal,[3],"11.2 upbm affinity estimate (log intensity, higher = more binding, comparable within an allelic series)"
same,binding signal,[4],"12.2 upbm affinity estimate (log intensity, higher = more binding, comparable within an allelic series)"
same,binding signal,[5],"13.5 upbm affinity estimate (log intensity, higher = more binding, comparable within an allelic series)"
same,binding signal,[6],"11.7 upbm affinity estimate (log intensity, higher = more binding, comparable within an allelic series)"
same,binding signal,[7],"11.2 upbm affinity estimate (log intensity, higher = more binding, comparable within an allelic series)"
same,binding signal,[8],"12.1 upbm affinity estimate (log intensity, higher = more binding, comparable within an allelic series)"
same,binding signal,[9],"10.1 upbm affinity estimate (log intensity, higher = more binding, comparable within an allelic series)"
same,binding signal,[10],"12.8 upbm affinity estimate (log intensity, higher = more binding, comparable within an allelic series)"
same,binding signal,[11],"12 upbm affinity estimate (log intensity, higher = more binding, comparable within an allelic series)"
same,binding signal,[12],"13.6 upbm affinity estimate (log intensity, higher = more binding, comparable within an allelic series)"
same,binding signal,[13],"11.4 upbm affinity estimate (log intensity, higher = more binding, comparable within an allelic series)"
same,binding signal,[14],"8.66 upbm affinity estimate (log intensity, higher = more binding, comparable within an allelic series)"
same,binding signal,[15],"10.8 upbm affinity estimate (log intensity, higher = more binding, comparable within an allelic series)"
same,binding signal,[16],"11.9 upbm affinity estimate (log intensity, higher = more binding, comparable within an allelic series)"
same,binding signal,[17],"9.26 upbm affinity estimate (log intensity, higher = more binding, comparable within an allelic series)"
same,binding signal,[18],"12.5 upbm affinity estimate (log intensity, higher = more binding, comparable within an allelic series)"
same,binding signal,[19],"11.2 upbm affinity estimate (log intensity, higher = more binding, comparable within an allelic series)"
same,binding signal,[20],"10.7 upbm affinity estimate (log intensity, higher = more binding, comparable within an allelic series)"
same,binding signal,[21],"11.8 upbm affinity estimate (log intensity, higher = more binding, comparable within an allelic series)"
same,binding signal,[22],"12.2 upbm affinity estimate (log intensity, higher = more binding, comparable within an allelic series)"
same,binding signal,[23],"11 upbm affinity estimate (log intensity, higher = more binding, comparable within an allelic series)"
same,binding signal,[24],"8.97 upbm affinity estimate (log intensity, higher = more binding, comparable within an allelic series)"
same,binding signal,[25],"10.2 upbm affinity estimate (log intensity, higher = more binding, comparable within an allelic series)"
same,binding signal,[26],"10.2 upbm affinity estimate (log intensity, higher = more binding, comparable within an allelic series)"
same,binding signal,[27],"11.4 upbm affinity estimate (log intensity, higher = more binding, comparable within an allelic series)"
same,binding signal,[28],"11.2 upbm affinity estimate (log intensity, higher = more binding, comparable within an allelic series)"
same,binding signal,[29],"9.99 upbm affinity estimate (log intensity, higher = more binding, comparable within an allelic series)"
same,binding signal,[30],"8.16 upbm affinity estimate (log intensity, higher = more binding, comparable within an allelic series)"
same,binding signal,[31],"12.3 upbm affinity estimate (log intensity, higher = more binding, comparable within an allelic series)"
same,binding signal,[32],"11 upbm affinity estimate (log intensity, higher = more binding, comparable within an allelic series)"
same,binding signal,[33],"9.01 upbm affinity estimate (log intensity, higher = more binding, comparable within an allelic series)"
same,binding signal,[34],"11.4 upbm affinity estimate (log intensity, higher = more binding, comparable within an allelic series)"
same,binding signal,[35],"8.71 upbm affinity estimate (log intensity, higher = more binding, comparable within an allelic series)"
same,binding signal,[36],"13.2 upbm affinity estimate (log intensity, higher = more binding, comparable within an allelic series)"
same,binding signal,[37],"11.7 upbm affinity estimate (log intensity, higher = more binding, comparable within an allelic series)"
